# Among all 69,000 compounds or so, about 8,600 (12%) showed an effect of 50% or more. Only a selection was taken, and strong results are over-represented in it overall.
# System: Plasmodium berghei
# Assay: Screen against P. berghei liver stage (PbLuc), transformed with Luciferase, at 10uM
# Assay type: functional, HepG2
# Details: tested at 10 uM
row,Compound,INHIBITION [%]
1,Cc1cc(C)n(C2CN(c3nc(-c4ccncc4)nc4c3CCC4)C2)n1,81.4
2,COc1c(CNCCNC(=O)c2ccccc2F)c(C)nn1C,-7.31
3,CN(Cc1ccncc1)C1COC2(CCN(Cc3cccs3)CC2)C1 (stereo unspecified),4.57
4,CC(C)Nc1ncccc1C(=O)NCc1ccnn1C,43
5,CNc1ncc(-c2ccc(NC(=O)[C@@H]3CCCCN3)cc2)cn1,4.08
6,O=C(CN1CCOC1=O)N(Cc1ccccc1)Cc1nccs1,22.1
7,Fc1ccccc1CNc1ccnc(C2CCNCC2)c1,26.7
8,CC(=O)N1CCC2(CCCN(S(=O)(=O)c3ccccc3)C2)C1 (stereo unspecified),-60.3
9,O=S(=O)(C1CC1)N1CCc2onc(COc3ccccn3)c2C1,61.5
10,Cc1nn(C)c(C)c1CCC(=O)NCc1cccnc1OC1CCCC1,56.6
11,Cc1cnc(N2CCC3(CC2)CN(c2ccsc2)C(=O)CO3)nc1,53.9
12,Cc1cccc(Nc2noc3c2CN(C(=O)c2ccn(C)n2)CC3)c1C,-14.225
13,COc1cccc(C(=O)NS(=O)(=O)c2cncc(Br)c2)c1OC,15.1
14,CCOc1ccc2c(c1)CN(Cc1nc3c(cnn3C)c(=O)[nH]1)CC2,48.2
15,CN(Cc1ccccc1)CC1(O)CCCN(Cc2ccc(F)cc2)C1=O (stereo unspecified),31.1
16,CC(=O)N1C[C@H]2CC[C@@H](C1)N(S(=O)(=O)c1ccc(C#N)cc1Cl)C2,38.3
17,CC(=O)NCc1noc2c1CN(Cc1cnn(C)c1)CC2,46.7
18,CNCc1ccc(OCc2ccc3c(c2)OCCO3)cc1,-0.621
19,CCCC(=O)NCCc1cc(N2CCN(C(C)=O)CC2)nc(C2CC2)n1,46
20,OCC1CCCN1c1cc(NCc2cccc3cccnc23)ncn1 (stereo unspecified),-21.8
21,OC[C@H]1CCN(Cc2ccc3ccccc3n2)C[C@@H]1O,2.25
22,CN(C)CCN(C)C[C@@H]1CN(C(=O)NC2CCCC2)C[C@@H]1CO,27.4

row,Compound,INHIBITION [%]
1,CC(=O)NCCc1ccc(S(=O)(=O)N(C)C(C)CC(C)C)s1 (stereo unspecified),68.2
2,CN(C)C(CNC(=O)c1ccc(-n2cnnn2)cc1)c1ccccc1Cl (stereo unspecified),-20.5
3,CC(C)(C)c1ccn(C2(C(=O)O)CCN(c3ccnc(N)n3)CC2)n1,34.5
4,O=C(COCC(=O)N1CCCCCC1)NCc1cccc(Br)c1,14.1
5,Oc1cccc(CN2CCN(C3CCc4ccccc4C3)CC2)c1 (stereo unspecified),54.8
6,CC(C)COCC(NC(=O)c1cc[nH]n1)c1ccco1 (stereo unspecified),53.8
7,NCC1Cc2cc(-c3nccc(N4CCC(O)CC4)n3)cc(F)c2O1 (stereo unspecified),20.5
8,O=C(CCS(=O)(=O)c1ccccc1)NC1CCOC2(CCOCC2)C1 (stereo unspecified),12.1
9,CC(=O)N1CCc2[nH]cnc2C1C1=CCCN(CCn2cccc2)C1 (stereo unspecified),12.8
10,Cc1cc(C(=O)N2CC[C@@H](N(C)C)[C@@H]2Cc2ccccc2)no1,-2.35
11,CCc1noc(Cn2c(=O)c3c(C(F)(F)F)cc(C)nc3n2C)n1,-7.93
12,CSCCC(=O)N1CCCC1c1nnc2n1CCCCC2 (stereo unspecified),54.3
13,CC(CN(C)Cc1cccc(-n2cccn2)c1)C(F)(F)F (stereo unspecified),17.735
14,CC1CN(C(=O)Nc2cccc(CN3CCOC3=O)c2)CCO1 (stereo unspecified),-43.9
15,CC(C)C(NCc1ccc(Cn2cncn2)cc1)c1ccccc1 (stereo unspecified),-1.33
16,O=S(=O)(NCC1CCN(c2cnccn2)CC1)c1cccs1,25.1
17,NC(=O)COc1ccc(CNCc2cc(F)ccc2F)cc1,1.56
18,Cc1ccc(-c2cc(C3CCNCC3)nc(C)n2)cc1,6.26
19,Cc1nn(C)c(C)c1CN(C)C1CCN(c2ncnc3[nH]cnc23)CC1,48.9
20,N[C@@H]1CC[C@H](C(=O)NCc2ccc3nonc3c2)C1,0
21,c1ccc(CN2CCCC3(CCN(CC4CCCO4)CC3)C2)nc1 (stereo unspecified),62
22,CCNC(=O)[C@@H]1CCCN1C1(C(=O)NC)CCCCC1,10.5

row,Compound,INHIBITION [%]
1,COc1ccc(NC2(C(=O)N3CCn4cncc4C3)CCCC2)cc1,18.5
2,CN(C(=O)CC1=CCCCC1)C1CCCN(C2Cc3ccccc3C2)C1 (stereo unspecified),28.3
3,CN(C)C(=O)CN1C[C@H]2CC[C@@H](C1)N(Cc1ccccc1C#N)C2,41.5
4,Cn1ccc(C(=O)N2CCCCC23CC(=O)N(Cc2ccccc2)C3)n1 (stereo unspecified),-52.9
5,Oc1cc(CNCCCN2CCCC2)nc2ccc(F)cc12,62.8
6,c1cn2c(n1)CN(C1CCOCC1)CC(CN1CCCC1)C2 (stereo unspecified),29
7,COCc1ccccc1CNc1nnc(C)c(C)c1C#N,22.9
8,CC(=O)N1CCC(c2cncc(N3CCCC(O)C3)n2)CC1 (stereo unspecified),-6.73
9,CCn1cc(C2=CCN(CCCOc3ccccc3)CC2)cn1,9.56
10,CCCNC(=O)C1CCCN(Cc2ccc(-n3cncn3)c(C)c2)C1 (stereo unspecified),-14.5
11,Cn1cc(C(O)CNC(=O)c2cc(Br)ccc2Cl)cn1 (stereo unspecified),19.8
12,Cn1nccc1CN1CCOC(c2cccc(Nc3ccccn3)n2)C1 (stereo unspecified),78.6
13,CCc1[nH]nc(NC(=O)c2ccc(Cl)cn2)c1C,-61.3
14,COc1ccc(C(=O)NCCN2CCC(c3cccs3)CC2)cc1OC,17.1
15,CCN1CCC(CNC(=O)C2(c3cccc(C)c3)CCCCC2)CC1,-3.2
16,CN(CCOc1cccc(CNS(C)(=O)=O)c1)C1CCOCC1,39.5
17,COCc1ncc(CN2CCC(Oc3ccccc3OC)CC2)cn1,-20.6
18,CC(=O)NCC(=O)N1Cc2cnc(CC(C)C)nc2C1,60.3
19,CCc1ccc(C(=O)N2CCCC(n3cncn3)C2)o1 (stereo unspecified),45.1
20,COc1c(C2CCCN2C(=O)c2c[nH]c3ncccc23)c(C)nn1C (stereo unspecified),44.3
21,Clc1cnccc1NCc1cccc(COC2CCOCC2)c1,79.7
22,CCc1ccc2nc(NCCOCCO)cc(C)c2c1,-46.7
